Screens from PubChem.
DT40 TDP1 CPT = qHTS for Inhibitors of human tyrosyl-DNA phosphodiesterase 1 (TDP1): qHTS in cells in presence of CPT; actives 12% (n = 420,000); chicken DT40 Tdp1-/-;hTDP1 cells + 20 nM CPT, ATP luminescence, 48 h; Potency, µM (doses to about 46.2 µM), without a hit: at the top dose activity change, negative = growth inhibition, usual class: inhibitors; further: potency means the concentration at half of the fitted maximal effect; on the % scale 0 is the no-effect control and ±100 the full control effect; nearly all actives have a fitted effect of over 55% in size
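Chicken DT40 Tdp1-/- cells stably complemented with human TDP1 were seeded at 400 cells/well in medium containing 20 nM camptothecin, exposed to pin-transferred compounds, and grown at 37 °C for at least 48 hr. Viability was read as ATP luminescence.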
DT40 TDP1 no CPT = qHTS for Inhibitors of human tyrosyl-DNA phosphodiesterase 1 (TDP1): qHTS in cells in absence of CPT; Potency, µM (titrated, usually from 46.2 µM), for inactives: at the top dose activity change, negative = growth inhibition, actives largely listed as inhibitors; actives 15% (n = 420,000); AID 686978, 2013; DT40 Tdp1-/- hTDP1 cells, no CPT, ATP luminescence, 48 h; further: potency means the concentration at half of the fitted maximal effect; on the % scale 0 is the no-effect control and ±100 the full control effect; nearly all actives have a fitted effect of over 55% in size
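A cellular qHTS used chicken DT40 cells lacking endogenous Tdp1 but carrying stably transfected human TDP1. Compounds were applied without camptothecin, and cell growth kinetics were judged by ATP-dependent luminescence after ≥48 hr.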
TDP1 block = qHTS Assay for Inhibitors of Tyrosyl-DNA Phosphodiesterase (TDP1); recombinant TDP1, AlphaScreen DNA substrate cleavage; Potency, µM (highest dose often 130 µM), inactives show at the highest dose activity change, negative = inhibition, most hits filed as inhibitors; actives 0.28% (n = 350,000); AID 485290, 2010; further: potency means the concentration at half of the fitted maximal effect; on the % scale 0 is the no-effect control and ±100 the full control effect; nearly all actives have a fitted effect of over 40% in size
Target sequence (Q9NUW8 whole entry, looked up): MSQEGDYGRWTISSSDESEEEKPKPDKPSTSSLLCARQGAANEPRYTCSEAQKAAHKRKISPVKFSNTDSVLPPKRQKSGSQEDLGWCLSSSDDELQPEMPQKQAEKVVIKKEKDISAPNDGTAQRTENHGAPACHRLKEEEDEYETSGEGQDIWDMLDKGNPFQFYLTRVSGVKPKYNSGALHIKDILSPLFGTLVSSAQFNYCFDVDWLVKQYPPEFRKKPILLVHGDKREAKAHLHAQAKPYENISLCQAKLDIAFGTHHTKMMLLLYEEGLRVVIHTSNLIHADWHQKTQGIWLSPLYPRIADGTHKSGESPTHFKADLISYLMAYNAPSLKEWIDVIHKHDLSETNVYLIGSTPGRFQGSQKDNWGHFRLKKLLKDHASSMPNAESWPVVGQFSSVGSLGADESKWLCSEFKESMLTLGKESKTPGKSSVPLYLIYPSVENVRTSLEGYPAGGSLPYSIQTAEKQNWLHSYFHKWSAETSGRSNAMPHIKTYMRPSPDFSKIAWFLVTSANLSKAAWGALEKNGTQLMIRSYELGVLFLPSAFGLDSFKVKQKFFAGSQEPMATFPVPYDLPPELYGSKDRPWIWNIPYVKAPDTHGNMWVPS
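Signal: AlphaScreen proximity between streptavidin donor and anti-FITC acceptor beads on intact substrate. Reaction: Tdp1 1 nM, substrate 15 nM final, 5 min RT after 15 min compound preincubation.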
miR-21 act = qHTS Assay for Modulators of miRNAs and/orActivators of miR-21 | HeLa miR-21 FLuc reporter, luciferase, 48 h | 340,000 tested, under 10 active | AID 2288, 2010 | Potency, µM (titrated, usually from 38.3 µM), without a hit: at the highest dose activity change, positive = activation, most hits filed as activators;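 further: % of control where 0% means no effect; miR-21 action dims this reporter so a rising signal means less miR-21 action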
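Using DMEM plus 10% FBS, HeLa miR-21-FLuc cells are incubated with test compounds (final up to about 40uM) for 48 hours; firefly luciferase signal is then imaged following reagent-mediated lysis.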
uPA surface inh = qHTS for Inhibitors of Cell Surface uPA Generation | actives 0.31% (n = 330,000) | cell surface uPA generation assay, qHTS | AID 540303, 2011 | Potency, µM (doses to about 38.3 µM), inactives show at the top dose activity change, negative = inhibition, actives largely listed as inhibitors; active means well fitted inhibition curve with a large enough effect; inconclusive means small, poorly fitted or top-dose-only effect; inactive means no such curve, though single readings can be large or run the other way; tested in mouse RAW 264.7 cells; further: potency means the concentration at half of the fitted maximal effect; on the % scale 0 is the no-effect control and ±100 the full control effect; nearly all actives have a fitted effect of over 55% in size
Numbers without * were called inactive; [ ] = dose if it differs, or a comment. Compounds with a hit are over-represented: about 16% of the library has one in this group of screens. Unless noted, the call rests on the fitted dose curve; in most records, active means well fitted curve in the direction sought with a large enough effect; inconclusive means small, poorly fitted or top-dose-only effect, or another doubt; inactive means no such curve, though single readings can be large; an effect the other way counts as inactive or inconclusive.

How did CCCCCCSc1ccc(-c2nc3ccc(C)cn3c2NCc2ccccc2)cc1OC do in these assays?
DT40 TDP1 CPT: 16µM*; DT40 TDP1 no CPT: 18µM*; TDP1 block: 0%; uPA surface inh: 2%

Results for Cc1c(N=Cc2ccc(O)c(Br)c2)cccc1[N+](=O)[O-] ?
DT40 TDP1 CPT: -1%; DT40 TDP1 no CPT: -20%; TDP1 block: -4%; miR-21 act: -14%; uPA surface inh: 2%

What do the screens show for `CCCCNc1cc(C)oc(=O)c1C(C)=O`?
DT40 TDP1 CPT: 1%; DT40 TDP1 no CPT: 2%; TDP1 block: 6%; miR-21 act: 3%

Results for CC(C)=CCN1CCN(Cc2nc(-c3ccc(F)cc3)cs2)CC1CCO (centres undefined) ?
DT40 TDP1 CPT: inconclusive; DT40 TDP1 no CPT: inconclusive; TDP1 block: 1%; miR-21 act: 6%; uPA surface inh: 0%

How did COc1ccc(NC(=O)c2cccc(S(=O)(=O)N3CCCCCC3)c2)cc1 do in these assays?
DT40 TDP1 CPT: inconclusive; DT40 TDP1 no CPT: 15µM*; miR-21 act: 12%; uPA surface inh: 0%

How did COc1cccc(/C=N/NC(=O)CN2CC(c3ccccc3)CC2=O)c1OC (centres undefined) do in these assays?
DT40 TDP1 CPT: -3%; DT40 TDP1 no CPT: 14%; TDP1 block: 2%; miR-21 act: -7%; uPA surface inh: 2%

How did CCC(=O)N(Cc1cc2cc(OC)ccc2[nH]c1=O)c1cc(C)ccc1C do in these assays?
DT40 TDP1 CPT: inconclusive; DT40 TDP1 no CPT: -29%; TDP1 block: 6%; miR-21 act: -6%; uPA surface inh: -2%

What do the screens show for `CCN1CCOC(=O)C1CC(=O)Nc1ccccc1C(F)(F)F` (centres undefined)?
DT40 TDP1 CPT: 3.3µM*; DT40 TDP1 no CPT: 3.7µM*; TDP1 block: -8%; miR-21 act: -5%

Results for COc1ccc(-c2nc3c(c(=O)n(C)c(=O)n3C)n2CC2CC(c3ccccc3)=NO2)cc1OC (centres undefined) ?
DT40 TDP1 CPT: 10µM*; DT40 TDP1 no CPT: 1.5µM*; uPA surface inh: -5%

What do the screens show for `CCc1[nH]nc2c1C1(CCN(C(=O)OCc3ccccc3)CC1)C(C#N)=C(N)O2`?
DT40 TDP1 CPT: inconclusive; DT40 TDP1 no CPT: -29%; TDP1 block: 3%; miR-21 act: -1%[7.66 µM]; uPA surface inh: 4%

Results for O=C(CCc1nc(-c2ccc(F)cc2)no1)Nc1cccc(C(=O)NC2CC2)c1 ?
DT40 TDP1 CPT: inconclusive; DT40 TDP1 no CPT: 16µM*; TDP1 block: -2%; uPA surface inh: 5%

How did Cc1ccc(Cn2nnnc2CN2CCC(NC(=O)c3ccc(Br)cc3)CC2)cc1 do in these assays?
DT40 TDP1 CPT: inconclusive; DT40 TDP1 no CPT: 18µM*; TDP1 block: 7%; miR-21 act: 4%; uPA surface inh: -7%

How did CCOC(C)OCC do in these assays?
DT40 TDP1 CPT: 1%; DT40 TDP1 no CPT: -4%; TDP1 block: 4%

How did CC1(C(=O)NS(=O)(=O)c2cccc(Cl)c2)CCN1C(=O)Cc1ccccc1 (centres undefined) do in these assays?
DT40 TDP1 CPT: -8%; DT40 TDP1 no CPT: -1%

What do the screens show for `COc1cccc(-c2ncc3ccccc3c2COC(=O)c2ccc(F)cc2)c1`?
DT40 TDP1 CPT: inconclusive; DT40 TDP1 no CPT: 21µM*; TDP1 block: -2%; uPA surface inh: 17%

Results for Cc1ccc(Cn2c(=N)c(C(=O)NC3CCCCC3)cc3c(=O)n4ccccc4nc32)cc1 ?
DT40 TDP1 CPT: 5.8µM*; DT40 TDP1 no CPT: 6.5µM*; TDP1 block: 1%; miR-21 act: -7%; uPA surface inh: 9%
